Data on 40 compounds can be found in PubChem BioAssay (NCATS).

Values without a mark were called inactive. Active and inactive are the calls of the source. Calls follow the shape of the dose curve; as a rule, active = well fitted inhibition curve with a large enough effect; inconclusive = small, poorly fitted or top-dose-only effect; inactive = flat fitted curve, though single readings scatter.

Chain of DNA polymerase III PolC-type (Bacillus subtilis (strain 168)) (P13267 whole entry, looked up): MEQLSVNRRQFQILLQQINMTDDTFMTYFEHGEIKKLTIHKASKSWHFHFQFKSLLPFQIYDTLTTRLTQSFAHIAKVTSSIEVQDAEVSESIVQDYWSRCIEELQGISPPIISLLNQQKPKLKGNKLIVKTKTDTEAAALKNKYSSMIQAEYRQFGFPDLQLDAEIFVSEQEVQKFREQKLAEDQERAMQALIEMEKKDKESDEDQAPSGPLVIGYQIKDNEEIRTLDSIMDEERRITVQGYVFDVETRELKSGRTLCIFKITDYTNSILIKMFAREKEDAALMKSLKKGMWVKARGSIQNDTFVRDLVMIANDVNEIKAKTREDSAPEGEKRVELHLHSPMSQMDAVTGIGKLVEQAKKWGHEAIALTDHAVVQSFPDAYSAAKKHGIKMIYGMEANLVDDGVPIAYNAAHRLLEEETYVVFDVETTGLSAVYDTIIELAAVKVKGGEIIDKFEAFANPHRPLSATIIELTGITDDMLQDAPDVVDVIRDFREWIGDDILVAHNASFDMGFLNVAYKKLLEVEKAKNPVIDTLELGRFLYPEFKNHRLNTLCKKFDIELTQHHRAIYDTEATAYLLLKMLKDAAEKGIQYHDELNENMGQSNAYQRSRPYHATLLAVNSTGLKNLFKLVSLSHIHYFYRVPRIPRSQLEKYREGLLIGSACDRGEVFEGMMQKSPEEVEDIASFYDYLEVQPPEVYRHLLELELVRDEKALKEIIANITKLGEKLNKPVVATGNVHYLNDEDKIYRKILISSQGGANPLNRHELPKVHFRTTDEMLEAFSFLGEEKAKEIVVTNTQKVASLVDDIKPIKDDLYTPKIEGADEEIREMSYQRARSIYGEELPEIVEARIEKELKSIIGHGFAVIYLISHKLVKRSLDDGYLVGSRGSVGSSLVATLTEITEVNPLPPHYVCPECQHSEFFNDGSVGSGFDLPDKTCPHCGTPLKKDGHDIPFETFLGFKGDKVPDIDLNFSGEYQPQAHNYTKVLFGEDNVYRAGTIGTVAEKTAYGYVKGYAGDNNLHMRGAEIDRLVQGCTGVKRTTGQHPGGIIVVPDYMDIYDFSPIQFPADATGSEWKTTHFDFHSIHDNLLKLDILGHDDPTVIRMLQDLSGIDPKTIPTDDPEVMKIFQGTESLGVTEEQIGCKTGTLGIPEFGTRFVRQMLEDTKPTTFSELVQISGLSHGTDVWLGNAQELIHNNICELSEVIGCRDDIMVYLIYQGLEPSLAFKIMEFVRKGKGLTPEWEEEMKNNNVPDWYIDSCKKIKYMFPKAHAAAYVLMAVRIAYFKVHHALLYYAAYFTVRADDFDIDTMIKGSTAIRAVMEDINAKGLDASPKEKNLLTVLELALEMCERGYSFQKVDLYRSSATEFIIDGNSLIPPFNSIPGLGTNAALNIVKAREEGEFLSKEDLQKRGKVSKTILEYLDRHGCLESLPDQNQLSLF

This assay has as its target DNA polymerase III PolC-type (Bacillus subtilis (strain 168)) (UniProt P13267). Kind of assay: qHTS Validation Assay for the Inhibitors of DNA Replication in Gram-Positive Bacteria (AID 485295).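 Also: reconstituted holoenzyme with PolC plus beta clamp SSB and primase.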 To be noted: Gram-positive bacterial DNA replication assay; series mostly up to 57.1 µM; activity change, negative = inhibition: at the top concentration. The procedure: B Subtilis DNA polymerase III holoenzyme complex was assayed for DNA production by fluorescent detection of the double-stranded DNA product with PicoGreen dye. The holoenzyme complex was reconstituted from the following purified protein components: DNA Polymerase III, beta subunit processivity factor, SSB single-stranded DNA binding protein, and Primase. Single-stranded, circular M13Gori was used as a substrate with dNTPs and NTPs also supplied to the substrate reagent. Compounds from the NCGC collection were incubated with the holoenzyme mixture for […] at room temperature to allow binding to occur, and then the reaction was started by the addition of substrate. After 30 min incubation at room temperature, PicoGreen solution containing EDTA was added to stop the reaction and to visualize the double-stranded DNA produced. Reaction progress was measured in a ViewLux CCD imager in fluorescence intensity mode by using 480 nm excitation and 540 nm emission filter set.
1. Thaw screening compounds.
2. Label assay plates. Prepare pipette tips, reagent reservoirs, buffers and controls.
1. Thaw Enzymes, DNA template, Nucleotides and PicoGreen dye concentrate. Thawed enzymes are stable on ice for ~1
week. Other thawed components are stable indefinitely.
2. Prepare sufficient quantities of Enzyme, Substrate and PicoGreen Quench mixes (according to Table II). For the number of
compound plates being screened.
3. Ensure that the tip wash station reservoirs have clean water and turn on recirculating chiller so that the chilled deck position
1. Load 2 uL of EDTA controls (250 mM, Background, 100 % inhibition) and 2 uL of DMSO controls (Negative control, 0%
inhibition) in the screening plates (flat-bottomed black 384-well polypropylene, Greiner Bio-one).
2. Place Enzyme mix reservoir on the chiller position of the liquid handler deck. Make sure that chiller will maintain
temperature of Enzyme mix at 4degC. Substrate mix and PicoGreen Quench can be stored at room temp.
3. Program liquid handling robotics to dispense 18 uL of Enzyme mix into assay plates. Wash tips.
4. Aspirate and dispense 2 uL of compound from compound plates, mix and Incubate at room temperature for 10 minutes.
5. Aspirate 5 ul of Substrate mix, dispense into assay plates and mix by pipetting. Wash tips.
6. Incubate at room temperature (21 +/- 1 deg C) for 20 minutes.
7. Quench reactions by addition of 25 uL PicoGreen Quench mix and mix by pipetting (using HTS robotics or bulk reagent
dispenser such as a Multidrop or uFill). Keep plates in the dark or stacked until ready to read fluorescence.
8. Read fluorescence intensity of plates on plate reader using "Fluorescein (Ex 485 nm/ Em 535 nm, 0.1s)" setting.
Consider `CCCCCCCCCCCCCCCC(=O)NCCO`, for which the “activity change, negative = inhibition” value is 9.07%.

Take `CC(C)(C)c1onc(OCP(=O)(O)O)c1CC(N)C(=O)O` (stereo not given): the compound was classed as inactive.

As to `CC(=O)OCC(=O)[C@@]1(O)CC[C@H]2[C@@H]3CCC4=CC(=O)CC[C@]4(C)[C@H]3C(=O)C[C@@]21C`, the “activity change, negative = inhibition” value was -2.53%.

For `CNCC(O)c1ccc(O)c(O)c1` (stereo not given), the “activity change, negative = inhibition” value is 0.882%.

As to `NC1CCN(c2cccc(Cl)n2)CC1`, the “activity change, negative = inhibition” value is 4.35%.

Consider `CSc1ccc2c(c1)N(CCC1CCCCN1C)c1ccccc1S2` (stereo not given), for which the “activity change, negative = inhibition” value was 2.52%.

`CN(C)CCCN1c2ccccc2CCc2ccccc21`: the “activity change, negative = inhibition” value is 0.0769%.

For the compound `Nc1ncnc2c1ncn2[C@@H]1O[C@H](CO)[C@@H](O)[C@H]1O`, the “activity change, negative = inhibition” value was 6.56%.

For `CCN(CC)CCOC(=O)C1(C2CCCCC2)CCCCC1`, the “activity change, negative = inhibition” value was 6.5%.

On to `C[C@](N)(Cc1ccc(O)cc1)C(=O)O`, for which the “activity change, negative = inhibition” value is -2.85%.

As to `CNC(=O)Oc1ccc2c(c1)[C@]1(C)CCN(C)[C@@H]1N2C`, the “activity change, negative = inhibition” value was -0.613%.

In the case of `CCN(CC)C(C)CN1c2ccccc2Sc2ccccc21` (stereo not given), the “activity change, negative = inhibition” value was -0.961%.

As to `CC(C)(C)[C@]1(O)CCN2C[C@H]3c4ccccc4CCc4cccc(c43)[C@@H]2C1`, the result was inactive.

`CC(C)(C(=O)O)c1ccc(C(O)CCCN2CCC(C(O)(c3ccccc3)c3ccccc3)CC2)cc1` (stereo not given): the “activity change, negative = inhibition” value was -5.83%.

Consider `C[C@]12C[C@H](O)[C@H]3[C@@H](CCC4=CC(=O)CC[C@@]43C)[C@@H]1CC[C@@H]2C(=O)CO`, for which the “activity change, negative = inhibition” value was -1.45%.

As to `COc1ccc(Cl)cc1C(=O)NCCc1ccc(S(=O)(=O)NC(=O)NC2CCCCC2)cc1`, the “activity change, negative = inhibition” value was -3.75%.

In the case of `CC[C@H]1CN2CCc3cc(OC)c(OC)cc3[C@@H]2C[C@@H]1C[C@H]1NCCc2cc(OC)c(OC)cc21`, the “activity change, negative = inhibition” value is 0.297%.

With `NC(N)=NCCC[C@H](N)C(=O)O`, the “activity change, negative = inhibition” value was -3.67%.

For `NC(=O)c1ncn([C@@H]2O[C@H](CO)[C@@H](O)[C@H]2O)n1`, the “activity change, negative = inhibition” value was 3.87%.

As for `CCN(CC)CCNC(=O)c1cc(Cl)c(N)cc1OC`, the “activity change, negative = inhibition” value is 4.99%.

With `CC1=C(CC(=O)O)c2cc(F)ccc2/C1=C\c1ccc(S(C)=O)cc1` (stereo not given), the “activity change, negative = inhibition” value was -1.2%.

As for `CN(C)CCOC(C)(c1ccccc1)c1ccccn1` (stereo not given), the “activity change, negative = inhibition” value was -4.35%.

For `OCc1cc(C(O)CNCCCCCCOCCCCc2ccccc2)ccc1O` (stereo not given), the “activity change, negative = inhibition” value was 0.671%.

`CN(C)CCCN1c2ccccc2Sc2ccc(Cl)cc21`: the “activity change, negative = inhibition” value was -1.08%.

For the compound `CC(CN(C)C)CN1c2ccccc2CCc2ccccc21` (stereo not given), the “activity change, negative = inhibition” value is 3.36%.

Turning to `C=Cc1c(C)c2cc3[nH]c(cc4nc(cc5nc(cc1[nH]2)C(C)=C5CCC(=O)O)C(CCC(=O)O)=C4C)c(C)c3C=C`, the “activity change, negative = inhibition” value was -24.4%.

On to `O=C1N=C(O)CN1/N=C/c1ccc(-c2ccc([N+](=O)[O-])cc2)o1`, for which the “activity change, negative = inhibition” value was -2.27%.

`CCCn1cnc2c1c(=O)n(CCCCC(C)=O)c(=O)n2C`: the “activity change, negative = inhibition” value is 7.33%.

In the case of `COCCOC(=O)C1=C(C)NC(C)=C(C(=O)OC/C=C/c2ccccc2)C1c1cccc([N+](=O)[O-])c1` (stereo not given), the “activity change, negative = inhibition” value is -8.31%.

As to `CC1=C(CC(=O)O)c2cc(F)ccc2/C1=C\c1ccc(S(C)(=O)=O)cc1`, the “activity change, negative = inhibition” value was -0.904%.

`C#CCN(C)Cc1ccccc1`: the “activity change, negative = inhibition” value is -2.43%.

In the case of `CCN(CC)CCCC(C)Nc1c2ccc(Cl)cc2nc2ccc(OC)cc12` (stereo not given), the “activity change, negative = inhibition” value is -6.96%.

Regarding `CN(C)CC[C@@H](c1ccc(Cl)cc1)c1ccccn1`, the “activity change, negative = inhibition” value is 1.56%.

Regarding `CNCCCC1c2ccccc2C=Cc2ccccc21`, the “activity change, negative = inhibition” value is 2.65%.

On to `CC(C)NC[C@H](O)c1ccc(O)c(O)c1`, for which the result was inactive.

As to `COC(=O)C1=C(C)NC(C)=C(C(=O)OC)C1c1ccccc1[N+](=O)[O-]`, the “activity change, negative = inhibition” value is -1.33%.

On to `CN1CCN(C2Cc3ccccc3Sc3ccc(Cl)cc32)CC1` (stereo not given), for which the “activity change, negative = inhibition” value was -8.93%.

Turning to `CNCCC(Oc1ccc(C(F)(F)F)cc1)c1ccccc1` (stereo not given), the “activity change, negative = inhibition” value was -7.91%.

For `CSc1ccc2c(c1)C(N1CCN(C)CC1)Cc1ccccc1S2` (stereo not given), the “activity change, negative = inhibition” value was -1.53%.

For `Cc1cc(N)c2ccccc2[n+]1CCCCCCCCCC[n+]1c(C)cc(N)c2ccccc21`, the “activity change, negative = inhibition” value is -1.76%.
